# ELG1 genotox – genotoxicity induction in ELG1-luciferase HEK293T cells. HEK293T ELG1-luciferase reporter, luminescence, 16 h. Potency, µM (doses to about 46 µM), usual class: activators. 330,000 tested, 1.3% active. AID 504466; also: nearly all actives have a fitted effect of over 60% in size
#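 16 hr compound incubation (37 °C, 5% CO2) of HEK293T cells carrying luciferase-tagged ELG1; luciferase then measured by ONE-Glo luminescence after 30 min at RT.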
# ELG1 repair inh – blocks ELG1-dependent DNA repair in HEK293T cells | Potency, µM (top dose mostly 46.1 µM), most hits filed as inhibitors | HEK293T ELG1-luciferase reporter, luminescence, 16 h; DNA damage induced by 5-fluorouridine | 330,000 tested, 2.3% active | AID 504467; also: nearly all actives have a fitted effect of over 55% in size
#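 Quantitative HTS, concentration-response format. 2,000 cells/well co-treated with 5-fluorouridine and compound, 16 hr in 5% CO2 at 37 °C; ONE-Glo luminescence read after 30 min.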
# SMN2 splice up – SMN2 splice variant enhancement. HEK293 SMN2-luciferase splicing reporter, luminescence, 30-36 h. Potency, µM (highest dose often 46.1 µM), most hits filed as activators. 210,000 tested, 2.8% active. AID 1458; also: nearly all actives have a fitted effect of over 55% in size
#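 qHTS luciferase splicing reporter: luminescence rises when SMN2 exon 7 is included in transfected HEK293 cells. Compound exposure lasted 30-36 h at 37C, with 4.5 mM final sodium butyrate as control, followed by a ONE-Glo read.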
# FLuc counter – counter-screen for miR-21 project: firefly luciferase inhibitors or activators; Potency, µM (series often up to 57.5 µM), most hits filed as inhibitors; P08659; 360,000 tested, 6.9% active; purified FLuc, Km substrates, luminescence inhibition; also: nearly all actives have a fitted effect of over 55% in size
# Target sequence (P08659 whole entry, looked up): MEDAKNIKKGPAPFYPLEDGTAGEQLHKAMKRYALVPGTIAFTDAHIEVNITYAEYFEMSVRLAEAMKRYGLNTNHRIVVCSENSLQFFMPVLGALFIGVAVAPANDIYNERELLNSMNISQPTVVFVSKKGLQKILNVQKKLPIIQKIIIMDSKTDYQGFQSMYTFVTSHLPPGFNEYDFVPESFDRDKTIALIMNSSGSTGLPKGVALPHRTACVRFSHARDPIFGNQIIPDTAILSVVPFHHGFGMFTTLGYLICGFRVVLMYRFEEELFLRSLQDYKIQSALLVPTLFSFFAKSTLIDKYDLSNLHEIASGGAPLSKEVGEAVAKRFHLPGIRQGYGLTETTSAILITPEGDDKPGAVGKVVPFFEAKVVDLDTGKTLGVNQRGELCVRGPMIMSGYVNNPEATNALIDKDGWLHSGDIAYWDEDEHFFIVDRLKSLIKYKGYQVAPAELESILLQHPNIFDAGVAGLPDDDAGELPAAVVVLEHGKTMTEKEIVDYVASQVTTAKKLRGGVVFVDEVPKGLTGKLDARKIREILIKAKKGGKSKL
#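 Purified P. pyralis luciferase, 10 nM final, with Km-level 10 uM D-luciferin and 10 uM ATP in 50 mM Tris acetate pH 7.5, 10 mM Mg acetate, 0.01% Tween-20, 0.05% BSA; 6-point qHTS titration about 60 µM downward; luminescence read.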
# Rab9 prom act – Rab9 promoter activation. Potency, µM (doses to about 9.22 µM), usual class: activators. 320,000 tested, 2.8% active. Huh7 Rab9 promoter-luciferase reporter, luminescence, 24 h; also: nearly all actives have a fitted effect of over 60% in size
#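 Luciferase signal after 10 min detection reagent at ambient indicates Rab9 promoter upregulation; stably transfected Huh7 cells were treated 24 h with compound in DMSO at 37 °C, 5% CO2.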
# NPC1 prom act – activators of NPC1 promoter; Huh7 NPC1 promoter luciferase reporter, 24 h; Potency, µM (series often up to 9.22 µM), usual class: activators; 320,000 tested, 2.4% active; AID 485313; also: nearly all actives have a fitted effect of over 60% in size
#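 Stable NPC1-promoter luciferase Huh7 line; cpd (DMSO) 24 h, 37 °C, 5% CO2; Amplite luciferase reagent 10 min RT; luminescence readout. qHTS format.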
# Numbers stand for hits; - = inactive; ? = inconclusive; . = no result given; [ ] = remark or other dose. Rows were chosen to be rich in hits. Some 9.4% of all compounds tested hit in one or more screens of this group. Calls follow the shape of the dose curve; as a rule, active = well fitted curve in the direction sought with a large enough effect; inconclusive = small, poorly fitted or top-dose-only effect, or another doubt; inactive = no such curve, though single readings can be large; an effect the other way counts as inactive or inconclusive.
SMILES,ELG1 genotox,ELG1 repair inh,SMN2 splice up,FLuc counter,Rab9 prom act,NPC1 prom act
Cc1ccnc(NC(=O)Nc2cccc(F)c2)c1,0.92µM,?,3.55µM,0.953µM,1µM,1.58µM
COc1ccc(C(=O)O)cc1NC(=S)NC(=O)c1ccc(-c2ccc(Cl)cc2)o1,-,-,-,13µM,-,-
COc1ccccc1-c1cc2nc(C)c(CCC(=O)NCCc3ccc(SC)cc3)c(C)n2n1,.,.,-,-,.,.
CN(C)S(=O)(=O)c1cccc(COc2cccnc2[N+](=O)[O-])c1,-,-,.,-,-,-
COc1cc(/C=N/NC(=O)c2cccc([N+](=O)[O-])c2)ccc1OCc1ccc(C)cc1,?,?,?,21.3µM,-,-
CCN1CCN(c2cc(C)c3cc(NC(=O)c4cc(OC)cc(OC)c4)ccc3n2)CC1,?,?,-,16.9µM,-,-
C/C(=N/NC(=O)c1ccc2c(c1)OCO2)c1ccc(Br)s1,?,?,.,-,3.55µM,?
Nc1ccc2nc(SCc3ccc([N+](=O)[O-])cc3)sc2c1,-,-,-,21µM,-,-
CCCCc1nc2c(c3c1C[C@H](C)OC3)CN(C(=O)NCc1ccco1)CC2,.,.,-[9.22 µM],.,.,.
Cc1ccc(OCc2nnc(SC(C)C(=O)O)n2-c2ccccc2)cc1 (centres undefined),-,-,.,-,-,-
Cc1cc(C)c(C(=O)Nc2ccc(Br)c(C(F)(F)F)c2)c(C)c1,-,-,-,-,-,-
CCCCC1CCC(c2nc(-c3ccccn3)no2)CC1 (centres undefined),?,?,11µM,2.7µM,?,?
Cc1nc2c(C(=O)Nc3ccc(N4CCCC(O)C4)cc3)snc2c(=O)[nH]1 (centres undefined),-,?,.,3µM,-,-
CS(=O)(=O)c1ccc(CNC(=O)[C@@H]2C[C@H]2[C@@H](NP(=O)(c2ccccc2)c2ccccc2)c2ccccc2)cc1,.,.,-,.,.,.
O=c1c2ccccc2sn1-c1cc(S(=O)(=O)N2CCOCC2)ccc1N1CCCC1,-,-,-,5.4µM,-,-
COc1cccc(/C=N/NC(=O)c2ccoc2C)c1,?,?,.,10.7µM,1.58µM,2.51µM
Cc1oc(-c2nc3ccccc3n2C)cc1C(=O)c1ccccc1,1.8µM,?,1.6µM,0.38µM,0.32µM,0.5µM
COc1ccc(-c2nc3c(s2)CN(S(C)(=O)=O)CC3)cc1OC,-,?,.,?,-,-
O=C(O)/C=C\C=C/c1ccc2c(c1)OCO2,.,.,-[9.22 µM],.,.,.
O=C(CCN1C(=O)/C(=C/c2cccs2)SC1=S)Nc1ccc(O)cc1,-,-,.,-,-,-
COc1cc(/C=C2\CCC(C3CCCC3)C2=O)ccc1OC(C)C (centres undefined),-,?,.,15.1µM,-[1.84 µM],-
Cc1c(-c2cccc(Cl)c2)nc2ccccc2c1C(=O)OCC(=O)Nc1ccc2c(c1)OCO2,-,18µM,-,-,-,-
CCn1c(=O)cc(SCC(=O)NCCc2ccc(OC)cc2OC)c2ccccc21,.,.,-,-,.,.
COc1cccc(C2C(=O)c3ccccc3C2=O)c1,-,-,.,26.9µM,-,-
COc1ccc(/C=C2\SC(=S)N(CC(=O)NCCO)C2=O)cc1,-,?,-,9.5µM,-,-
SMILES,ELG1 genotox,ELG1 repair inh,SMN2 splice up,FLuc counter,Rab9 prom act,NPC1 prom act
CCc1ccccc1NC(=S)/N=C(\N)Nc1nc(C)c2cc(C)ccc2n1,-,21µM,-,-,-,-
C/C(=N\Nc1cc(N2CCOCC2)nc(C)n1)c1cccc([N+](=O)[O-])c1,-,14.6µM,-,-,-,-
Cc1c(C(=O)N2CCOCC2)oc2ccccc12,-,?,.,-,-,-
Cc1cc(NCCCn2ccnc2)n2ncc(-c3ccc(Cl)cc3)c2n1,?,?,-,0.953µM,0.562µM,0.447µM
Cc1cc(N/N=C/c2ccccc2F)nc(NCc2ccccc2)n1,-,-,.,15.1µM,-,-
O=C(OCn1ncc(Cl)c(Cl)c1=O)c1ccc(C(F)(F)F)cc1,-,?,-,-,-,-
COc1cccc(N/C(C)=C/C(=O)c2ccc(Br)cc2)c1,?,?,18µM,5.4µM,?,?
COc1ccc(CNC(=O)C2CC(c3ccc(OC)cc3)=NO2)cc1 (centres undefined),-,-,-,-,-,-
O=C1CC2C(CC(OC(=O)c3ccc(-c4ccccc4)cc3)C2CO)O1 (centres undefined),?,?,?,12µM,?,-
O=C(CSc1nnc(NC(=O)c2c(F)cccc2F)s1)NCc1ccco1,-,?,.,-,-,-
CCOc1ccc(C(=O)c2oc3ccccc3c2NC(=O)Cc2coc3cc(C)cc(C)c23)cc1,.,.,-,-,.,.
CCOc1ccccc1NC(=O)c1nnn(CC(=O)Nc2ccccc2CC)c1N,.,.,-,-,.,.
Cc1ccc(NC2CCCN(C(=O)c3cccs3)C2)cc1C (centres undefined),-,-,.,?,-,-
CC(C)C(=O)N1c2ncnn2C2(CCCCC2)[C@@H]2CCCC[C@@H]21,.,.,.,-,.,.
CCN(CC)S(=O)(=O)c1ccc(O)c(NC(=O)c2cc(-c3cc(OC)c(OC)c(OC)c3)nc3ccccc23)c1,-,16µM,.,-,-,-
COc1cccc(-c2nc(CS(=O)(=O)CC(=O)NCCc3ccc(OC)cc3OC)c(C)o2)c1,-,23µM,-,-,-,-
Oc1cccc(-c2nc(-c3cccs3)c(-c3cccs3)[nH]2)c1,.,.,-,?,.,.
COc1ccc2c(c1)c1c(c(=O)n(-c3ccc(OC)c(OC)c3)c(=O)n1Cc1ccc(F)cc1)n2C,.,.,.,-,.,.
CN(Cc1ccccc1)C(=O)C1CCN(S(=O)(=O)Cc2ccccc2)CC1,.,.,.,-,.,.
COc1ccc(-c2csc(NC(=O)COC(=O)C3=COCCO3)n2)cc1,-,?,14µM,-,4µM,3.5µM
COc1cccc(-n2c(=O)c3sc4ccccc4c3n(CC(=O)Nc3ccccc3OC)c2=O)c1,.,.,-,-,.,.
O=C(NCCS(=O)(=O)N1CCN(c2cccc(Cl)c2)CC1)C(c1ccccc1)c1ccccc1,.,.,.,-,.,.
CC1=CC(=C2N=C(c3ccccc3)OC2=O)C=C(C)O1,-,?,-,?,?,?
CCc1cccc(NC(=O)Cn2nc3c4cc(F)ccc4n(Cc4cccc(C)c4)cc-3c2=O)c1,.,.,.,-,.,.
COc1cc(/C=C2\SC(=Nc3ccccc3)N(CCc3c[nH]c4ccccc34)C2=O)ccc1OC(C)C(=O)O (centres undefined),-,-,-,-,-,-
O=C(Nc1ccc(-c2n[nH]c(=S)o2)cc1)c1ccccc1,-,-,.,8.5µM,-,-
c1csc(-c2nc(-c3ccc(-c4ccon4)s3)no2)c1,2.31µM,?,.,0.601µM,0.355µM,0.562µM
